Measured values published in PubChem BioAssay (Tox21).
Records with an inconclusive call do not appear. The source made the active and inactive calls. Unless noted, calls follow the shape of the dose curve; as a rule, active = well fitted curve in the direction sought with a large enough effect in the repeat runs; inconclusive = weak or mixed curves; inactive = no such curve, though single readings can be large; an effect the other way counts as inactive or inconclusive.

Tests used:
[1] = target: Acetylcholinesterase (Homo sapiens) (UniProt P22303); assay: Acetylcholinesterase (AChE) small molecule antagonists: enzyme-based qHTS assay (AID 1347397; calls by dose curve; also: nearly all actives have a fitted effect of over 55% in size); settings: Potency: AChE enzyme activity inhibition
In short: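 Human recombinant acetylcholinesterase; substrate acetylthiocholine; thiocholine quantified with DTNB (colorimetric). Compound preincubation 30 min RT; reaction 10 min RT.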

[2] = target: Acetylcholinesterase (Homo sapiens) (UniProt P22303); assay: Acetylcholinesterase (AChE) small molecule antagonists: fluorescence cell-based qHTS assay (AID 1347398; calls by dose curve; also: nearly all actives have a fitted effect of over 50% in size); settings: Potency: AChE activity
In short: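 Thiocholine generated from acetylthiocholine by SH-SY5Y cell AChE is detected with Thiolite Green (Ex/Em 490/520 nm) after 40 min at room temperature, following 30 min compound pretreatment at 37 C.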

[3] = target: Acetylcholinesterase (Homo sapiens) (UniProt P22303); assay: Acetylcholinesterase (AChE) small molecule antagonists: enzyme-based qHTS assay with human liver microsomes (AID 1347399; calls by dose curve; also: nearly all actives have a fitted effect of over 60% in size); settings: Potency: qHTS inhibition
In short: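 Recombinant human AChE (50 mU/mL in the enzyme mix) and human liver microsomes (0.25 mg/mL final) were preincubated with compound and NADPH (0.25 mg/mL final) for 30 min at 37 C. Acetylthiocholine/DTNB was then added; thiocholine was read colorimetrically after 10 min at room temperature.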

[4] = target: Cytochrome P450 2D6 (Homo sapiens) (UniProt P10635); assay: Cytochrome P450 Family 2 Subfamily D Member 6 (CYP2D6) small molecule antagonists: luciferase reporter qHTS assay (AID 1671196); also: nearly all actives have a fitted effect of over 50% in size
In short: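 Cell-free P450-Glo system: CYP2D6 with proluciferin substrate was pre-incubated with compound for 10 min, then reacted with NADPH regeneration for 1 h at room temperature. Luciferin product was detected after 20 min, and data were reported as relative luminescence units.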

[5] = target: Cytochrome P450 2C19 (Homo sapiens) (UniProt P33261); assay: Cytochrome P450 Family 2 Subfamily C Member 19 (CYP2C19) small molecule antagonists: luciferase reporter qHTS assay (AID 1671197); also: nearly all actives have a fitted effect of over 65% in size
In short: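 Inhibition of CYP2C19 was scored from loss of luminescence in a P450-Glo proluciferin substrate assay, NADPH-started and run 1 h at 37C, with ketoconazole as positive control.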

[6] = target: Cytochrome P450 2C9 (Homo sapiens) (UniProt P11712); assay: Cytochrome P450 Family 2 Subfamily C Member 9 (CYP2C9) small molecule antagonists: luciferase reporter qHTS assay (AID 1671198); also: nearly all actives have a fitted effect of over 50% in size
In short: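 CYP2C9 activity was measured with a P450-Glo proluciferin substrate. Enzyme–substrate mix was held with compound for 10 min at room temperature, then NADPH regeneration solution was added for 1 h at 37C. Luciferin product was read as luminescence.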

[7] = target: Cytochrome P450 1A2 (Homo sapiens) (UniProt P05177); assay: Cytochrome P450 Family 1 Subfamily A Member 2 (CYP1A2) small molecule antagonists: luciferase reporter qHTS assay (AID 1671199); also: nearly all actives have a fitted effect of over 50% in size
In short: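 P450-Glo CYP1A2 enzyme–proluciferin substrate mix with compound 10 min at room temperature, then NADPH regeneration 1 h at room temperature. Luciferin detection reagent added, luminescence read after 20 min; furafylline positive control.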

[8] = target: Voltage-gated inwardly rectifying potassium channel KCNH2 (Homo sapiens) (UniProt Q12809); assay: Human Ether-a-go-go-Related Gene (hERG) channel small molecule antagonists: fluorescence cell-based qHTS assay (AID 1671200); also: nearly all actives have a fitted effect of over 50% in size
In short: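 U2OS cells expressing the channel were plated at 1000 cells/well, incubated overnight at 37 C, then loaded with FluxOR II thallium-sensitive dye for 1 h at room temperature in the dark, with a further 10 min at room temperature before stimulation.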

[9] = target: Cytochrome P450 3A4 (Homo sapiens) (UniProt P08684); assay: Cytochrome P450 Family 3 Subfamily A Member 4 (CYP3A4) small molecule antagonists: luciferase reporter qHTS assay (AID 1671201); also: nearly all actives have a fitted effect of over 50% in size
In short: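 P450-Glo CYP3A4 system with proluciferin substrate; compounds preincubated 10 min RT with enzyme-substrate mix, then NADPH regeneration added for 1 h RT. Detection reagent 20 min, luminescence read as relative luminescence units.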

Measured: Potency
Potency is read from the fitted curve at half-maximal effect.

Cytochrome P450 2C19 (Homo sapiens), sequence (P33261 whole entry, looked up): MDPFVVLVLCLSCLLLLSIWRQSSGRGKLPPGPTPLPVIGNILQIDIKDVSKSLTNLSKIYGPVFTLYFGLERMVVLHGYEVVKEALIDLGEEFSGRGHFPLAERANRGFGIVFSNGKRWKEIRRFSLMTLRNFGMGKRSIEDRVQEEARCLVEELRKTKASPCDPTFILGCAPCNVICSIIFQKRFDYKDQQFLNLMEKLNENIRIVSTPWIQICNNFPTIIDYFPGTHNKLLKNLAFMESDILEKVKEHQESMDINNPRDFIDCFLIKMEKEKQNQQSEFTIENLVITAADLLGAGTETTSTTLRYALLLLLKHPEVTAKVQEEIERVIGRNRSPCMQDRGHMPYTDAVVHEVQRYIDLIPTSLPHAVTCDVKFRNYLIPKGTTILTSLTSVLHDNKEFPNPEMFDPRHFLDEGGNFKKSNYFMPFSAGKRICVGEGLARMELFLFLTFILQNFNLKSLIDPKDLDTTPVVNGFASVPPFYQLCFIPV
Cytochrome P450 2D6 (Homo sapiens), sequence (P10635 whole entry, looked up): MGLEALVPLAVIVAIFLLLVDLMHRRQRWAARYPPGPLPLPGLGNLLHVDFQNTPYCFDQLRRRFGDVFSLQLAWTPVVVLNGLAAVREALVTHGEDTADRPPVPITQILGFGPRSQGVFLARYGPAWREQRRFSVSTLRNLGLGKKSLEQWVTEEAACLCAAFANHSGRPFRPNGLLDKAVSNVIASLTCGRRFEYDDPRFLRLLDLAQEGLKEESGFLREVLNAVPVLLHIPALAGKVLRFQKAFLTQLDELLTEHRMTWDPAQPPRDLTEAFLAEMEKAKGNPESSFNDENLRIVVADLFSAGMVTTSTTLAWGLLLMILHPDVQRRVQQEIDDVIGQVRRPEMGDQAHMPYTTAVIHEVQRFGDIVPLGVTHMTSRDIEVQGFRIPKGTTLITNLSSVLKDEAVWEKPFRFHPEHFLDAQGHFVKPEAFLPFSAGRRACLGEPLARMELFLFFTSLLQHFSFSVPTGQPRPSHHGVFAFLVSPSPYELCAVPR
Cytochrome P450 1A2 (Homo sapiens), sequence (P05177 whole entry, looked up): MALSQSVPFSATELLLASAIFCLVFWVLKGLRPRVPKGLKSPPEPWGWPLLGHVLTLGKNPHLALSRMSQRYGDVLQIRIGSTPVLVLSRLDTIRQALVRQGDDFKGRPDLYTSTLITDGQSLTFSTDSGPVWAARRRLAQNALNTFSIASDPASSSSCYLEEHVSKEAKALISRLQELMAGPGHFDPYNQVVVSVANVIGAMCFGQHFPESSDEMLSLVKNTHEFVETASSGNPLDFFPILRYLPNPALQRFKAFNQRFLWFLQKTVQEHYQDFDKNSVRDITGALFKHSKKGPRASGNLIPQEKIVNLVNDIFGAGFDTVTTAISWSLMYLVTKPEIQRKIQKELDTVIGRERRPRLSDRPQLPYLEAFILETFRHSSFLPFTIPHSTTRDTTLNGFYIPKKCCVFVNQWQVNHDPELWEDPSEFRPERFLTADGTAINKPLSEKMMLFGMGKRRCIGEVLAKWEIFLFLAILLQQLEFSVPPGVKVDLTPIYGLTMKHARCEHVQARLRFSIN
Cytochrome P450 2C9 (Homo sapiens), sequence (P11712 whole entry, looked up): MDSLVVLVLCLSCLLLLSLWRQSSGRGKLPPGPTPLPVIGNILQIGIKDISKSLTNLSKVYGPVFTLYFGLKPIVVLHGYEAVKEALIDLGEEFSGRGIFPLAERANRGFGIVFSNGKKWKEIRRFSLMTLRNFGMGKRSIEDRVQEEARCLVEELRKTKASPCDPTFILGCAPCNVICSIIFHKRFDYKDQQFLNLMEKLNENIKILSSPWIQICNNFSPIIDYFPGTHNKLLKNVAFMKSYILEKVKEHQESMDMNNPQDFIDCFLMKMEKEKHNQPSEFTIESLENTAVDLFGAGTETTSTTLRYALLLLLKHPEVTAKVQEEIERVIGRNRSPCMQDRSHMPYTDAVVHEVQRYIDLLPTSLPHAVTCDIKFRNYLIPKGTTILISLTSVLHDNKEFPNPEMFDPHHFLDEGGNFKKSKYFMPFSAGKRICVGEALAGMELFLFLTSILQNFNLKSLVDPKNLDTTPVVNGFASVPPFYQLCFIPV
Acetylcholinesterase (Homo sapiens), sequence (P22303 whole entry, looked up): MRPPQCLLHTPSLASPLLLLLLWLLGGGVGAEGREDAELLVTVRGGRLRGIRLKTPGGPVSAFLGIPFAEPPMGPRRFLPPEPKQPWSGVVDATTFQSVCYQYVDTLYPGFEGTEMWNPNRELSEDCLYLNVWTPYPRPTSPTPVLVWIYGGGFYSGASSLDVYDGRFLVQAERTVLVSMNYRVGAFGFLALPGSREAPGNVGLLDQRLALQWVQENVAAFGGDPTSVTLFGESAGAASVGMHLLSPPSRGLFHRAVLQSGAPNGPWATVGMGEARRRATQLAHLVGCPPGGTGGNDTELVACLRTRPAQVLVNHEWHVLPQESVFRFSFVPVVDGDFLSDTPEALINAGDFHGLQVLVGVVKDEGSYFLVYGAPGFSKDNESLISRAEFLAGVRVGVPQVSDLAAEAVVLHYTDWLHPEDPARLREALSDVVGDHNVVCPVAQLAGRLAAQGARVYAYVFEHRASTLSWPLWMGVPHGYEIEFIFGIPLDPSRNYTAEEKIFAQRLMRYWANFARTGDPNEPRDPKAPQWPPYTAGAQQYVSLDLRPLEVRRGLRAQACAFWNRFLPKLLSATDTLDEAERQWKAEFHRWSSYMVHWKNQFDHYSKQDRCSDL
Cytochrome P450 3A4 (Homo sapiens), sequence (P08684 whole entry, looked up): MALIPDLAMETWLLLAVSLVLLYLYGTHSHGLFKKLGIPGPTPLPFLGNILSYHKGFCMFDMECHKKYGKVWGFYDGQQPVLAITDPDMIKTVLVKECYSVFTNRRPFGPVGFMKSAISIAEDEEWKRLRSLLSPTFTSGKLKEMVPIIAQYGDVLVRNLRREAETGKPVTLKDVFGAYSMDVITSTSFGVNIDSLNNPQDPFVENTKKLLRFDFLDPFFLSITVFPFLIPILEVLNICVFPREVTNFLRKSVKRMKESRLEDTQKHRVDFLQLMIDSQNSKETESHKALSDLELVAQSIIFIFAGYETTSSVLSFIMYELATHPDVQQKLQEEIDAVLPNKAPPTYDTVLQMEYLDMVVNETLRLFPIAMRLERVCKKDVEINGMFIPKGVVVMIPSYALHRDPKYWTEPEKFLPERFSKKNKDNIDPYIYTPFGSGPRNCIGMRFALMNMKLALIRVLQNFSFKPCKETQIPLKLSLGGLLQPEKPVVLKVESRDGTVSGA
Voltage-gated inwardly rectifying potassium channel KCNH2 (Homo sapiens), sequence (Q12809 whole entry, looked up): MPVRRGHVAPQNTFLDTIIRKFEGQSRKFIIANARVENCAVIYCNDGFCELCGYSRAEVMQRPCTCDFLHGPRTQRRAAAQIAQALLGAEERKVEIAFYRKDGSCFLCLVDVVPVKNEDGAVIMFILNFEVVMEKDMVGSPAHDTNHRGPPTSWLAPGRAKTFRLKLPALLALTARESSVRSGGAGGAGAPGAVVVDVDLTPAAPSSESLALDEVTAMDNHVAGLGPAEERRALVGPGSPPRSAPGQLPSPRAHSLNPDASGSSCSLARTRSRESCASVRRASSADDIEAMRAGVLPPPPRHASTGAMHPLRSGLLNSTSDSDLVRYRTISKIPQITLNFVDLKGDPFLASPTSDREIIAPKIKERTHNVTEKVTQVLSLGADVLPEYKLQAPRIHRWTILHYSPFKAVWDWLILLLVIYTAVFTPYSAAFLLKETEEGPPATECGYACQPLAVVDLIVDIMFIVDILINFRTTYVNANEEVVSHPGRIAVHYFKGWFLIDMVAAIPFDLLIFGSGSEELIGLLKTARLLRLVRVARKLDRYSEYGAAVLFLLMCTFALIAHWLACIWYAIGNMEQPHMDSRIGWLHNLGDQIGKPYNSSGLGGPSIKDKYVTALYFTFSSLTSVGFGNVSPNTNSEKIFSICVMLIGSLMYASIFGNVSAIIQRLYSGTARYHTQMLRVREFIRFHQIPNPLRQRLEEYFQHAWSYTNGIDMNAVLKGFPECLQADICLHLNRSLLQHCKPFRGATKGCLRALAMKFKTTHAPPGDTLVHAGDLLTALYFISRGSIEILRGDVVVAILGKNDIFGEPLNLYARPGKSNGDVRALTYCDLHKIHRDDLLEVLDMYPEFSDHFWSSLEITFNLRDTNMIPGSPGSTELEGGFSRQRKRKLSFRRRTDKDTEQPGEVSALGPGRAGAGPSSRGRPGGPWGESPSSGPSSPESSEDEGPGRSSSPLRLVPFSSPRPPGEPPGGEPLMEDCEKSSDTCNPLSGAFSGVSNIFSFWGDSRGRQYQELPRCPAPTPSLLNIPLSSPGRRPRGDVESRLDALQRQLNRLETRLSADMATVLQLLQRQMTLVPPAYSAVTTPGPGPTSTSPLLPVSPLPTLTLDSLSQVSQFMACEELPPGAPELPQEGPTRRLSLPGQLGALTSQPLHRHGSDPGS

CCN(CC)CCOC(=O)C(C)(c1ccccc1)c1ccccc1
inactive: [1] | [2] | [3] | [7]
active: [4] 1.55 µM | [5] 3.89 µM | [6] 12.3 µM | [8] 10.7 µM

CNC(=O)Oc1c(C(C)(C)C)cc(C)cc1C(C)(C)C
inactive: [1] | [2] | [3] | [4] | [7] | [8]
active: [5] 2.83 µM | [6] 6.33 µM | [9] 2.83 µM

O=C(NCO)NCO
inactive: [1] | [2] | [3] | [4] | [5] | [6] | [7] | [8] | [9]

Nc1cc(Cl)ccc1O
active: [4] 34.4 µM | [5] 21.7 µM | [6] 30.7 µM | [7] 30.7 µM | [9] 21.7 µM
inactive: [1] | [2] | [3] | [8]

CCS(=O)(=O)CCSP(=O)(OC)OC
inactive: [1] | [2] | [3] | [4] | [5] | [6] | [7] | [8]

O=NN1CCN(N=O)CC1
inactive: [1] | [2] | [3] | [4] | [5] | [6] | [7] | [8]

NC(=O)O
inactive: [1] | [2] | [3] | [4] | [5] | [6] | [7] | [8] | [9]

Nc1n[nH]c(N)n1
active: [7] 64.4 µM
inactive: [1] | [2] | [3] | [4] | [5] | [6] | [8]

CCCCCCI
inactive: [1] | [2] | [3] | [4] | [5] | [6] | [7] | [8] | [9]

CN1C(=S)CN=C(c2ccccc2)c2cc(Cl)ccc21
active: [5] 21.9 µM | [6] 17.4 µM
inactive: [1] | [2] | [3] | [4]

CCC(=O)c1ccccc1
inactive: [1] | [2] | [3] | [4] | [5] | [6] | [7]

CC(C1CC1)C(O)(Cn1cncn1)c1ccc(Cl)cc1 (stereo unspecified)
inactive: [1] | [2] | [3]
active: [4] 35.4 µM | [5] 0.354 µM | [6] 0.126 µM

CC(CCc1ccccc1)NC(C)C(O)c1ccc(O)cc1 (stereo unspecified)
active: [4] 0.436 µM | [5] 9.77 µM | [7] 15.5 µM
inactive: [1] | [2] | [3] | [6]

CCOP(=S)(OCC)SCSc1ccc(Cl)cc1
inactive: [1] | [2] | [3] | [8]
active: [4] 11.2 µM | [5] 0.502 µM | [6] 1 µM | [7] 8.94 µM

OC(Cn1cncn1)(c1ccc(F)cc1)c1ccccc1F (stereo unspecified)
active: [4] 35.6 µM | [5] 2 µM | [6] 0.796 µM | [7] 31.7 µM | [9] 0.224 µM
inactive: [1] | [2] | [3] | [8]

CC1COC2(c3ccccc3Cl)c3cc(Cl)ccc3NC(=O)CN12 (stereo unspecified)
active: [4] 15.5 µM | [5] 4.36 µM | [6] 27.5 µM
inactive: [1] | [2] | [3] | [7]

CC(C)(C)OC(=O)c1ncn2c1[C@@H]1CCCN1C(=O)c1c(Br)cccc1-2
inactive: [1] | [2] | [3] | [4] | [5] | [7]
active: [6] 7.76 µM

CC1CCCCC1NC(=O)Nc1ccccc1 (stereo unspecified)
inactive: [1] | [2] | [3] | [8]
active: [4] 71 µM | [5] 11.2 µM | [6] 35.6 µM | [7] 31.7 µM

ClC(Cl)(Cl)C(Cl)(Cl)Cl
inactive: [1] | [2] | [3] | [4] | [5] | [6] | [7] | [8]

CC(=O)CC(c1ccc(Cl)cc1)c1c(O)c2ccccc2oc1=O (stereo unspecified)
active: [6] 11.8 µM
inactive: [1] | [2] | [3] | [4] | [5] | [7] | [8] | [9]

CCOC(=O)C(c1c(O)c2ccccc2oc1=O)c1c(O)c2ccccc2oc1=O
inactive: [1] | [2] | [3] | [4] | [5] | [8] | [9]
active: [6] 2.75 µM | [7] 27.5 µM

COc1cccc(C(=O)NN(C(=O)c2cc(C)cc(C)c2)C(C)(C)C)c1C
active: [4] 39.9 µM | [5] 3.56 µM | [6] 17.8 µM | [9] 0.71 µM
inactive: [1] | [2] | [3] | [7] | [8]

CC(C)(C)NCC(O)c1cc(Cl)c(N)c(Cl)c1 (stereo unspecified)
inactive: [1] | [2] | [3] | [5] | [6] | [7] | [8] | [9]
active: [4] 15.5 µM

OCCSCSCCO
inactive: [1] | [2] | [3] | [4] | [5] | [6] | [7] | [8] | [9]

CCOP(=S)(Oc1cnc(C(C)(C)C)nc1)OC(C)C (stereo unspecified)
active: [1] 63.3 µM | [2] 39.9 µM | [3] 10 µM | [4] 35.6 µM | [5] 0.356 µM | [6] 1.59 µM | [7] 22.4 µM

CCOC(=O)CP(=O)(OCC)OCC
inactive: [1] | [2] | [3] | [4] | [5] | [6] | [7] | [8] | [9]
